Results published in PubChem BioAssay AID1159580 (chemical genetic matrix, 2015).
Values joined by “and” are separate entries in the source; they are usually repeats but may differ in a detail not shown here. Equal entries are not always repeated. Among all 5,500 compounds or so, about 2,000 (36%) were called active. Another 18% or so got no clear call; they are omitted. Cut-off read from the data, not from the text of the source: active = normalized growth mostly below about 0.91 (no sharp cut-off); inconclusive = no clear call, values can overlap the other calls; inactive = mostly above about 0.92. The list shows a part of the results.

Assay: chemical genetic growth profiling, strain panel (AID 1159580);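 note: tested at 20 µM; growth read once vehicle control cultures reached saturation at 30 °C; 1 = growth at the plate median or of vehicle wells; lower values mean less growth of the strain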
Details: S. cerevisiae deletion strains, growth OD

Measured: normalized growth

COc1cc(O)ccc1C(C)=O
inactive: locus YAL013W, strain DEP1, stronger effect = lower value 0.99 | locus YAL021C, strain ccr4, stronger effect = lower value 1.02 | locus YAL026C, strain drs2, stronger effect = lower value 1.02 | locus YAL030W, strain snc1, stronger effect = lower value 1.01 | locus YBL061C, strain skt5, stronger effect = lower value 1.02 | locus YBR009C, strain hhf1, stronger effect = lower value 1.02 | locus YBR021W, strain FUR4, stronger effect = lower value 1.05 | locus YBR023C, strain chs3, stronger effect = lower value 1.04 | locus YBR171W, strain sec66, stronger effect = lower value 1.01 | locus YBR229C, strain ROT2, stronger effect = lower value 0.958 | locus YBR231C, strain swc5, stronger effect = lower value 1 | locus YBR279W, strain paf1, stronger effect = lower value 1 | locus YCL011C, strain gbp2, stronger effect = lower value 1.03 | locus YCL016C, strain dcc1, stronger effect = lower value 1.03 | locus YCL029C, strain bik1, stronger effect = lower value 0.973 | locus YCL061C, strain MRC1, stronger effect = lower value 1.02 | locus YCL069W, strain vba3, stronger effect = lower value 1.01 | locus YCR088W, strain abp1, stronger effect = lower value 1.02 | locus YDL005C, strain med2, stronger effect = lower value 1.01 | locus YDL035C, strain GPR1, stronger effect = lower value 0.979 | locus YDL040C, strain nat1, stronger effect = lower value 1.01 | locus YDL074C, strain BRE1, stronger effect = lower value 1.03 | locus YDL101C, strain DUN1, stronger effect = lower value 0.974 | locus YDL134C, strain PPH21, stronger effect = lower value 0.977 | locus YDL185W, strain tfp1, stronger effect = lower value 0.97 | locus YDL192W, strain arf1, stronger effect = lower value 0.992 | locus YDR001C, strain nth1, stronger effect = lower value 1.02 | locus YDR069C, strain doa4, stronger effect = lower value 1.02 | locus YDR101C, strain arx1, stronger effect = lower value 1.03 | locus YDR137W, strain rgp1, stronger effect = lower value 1.05 | locus YDR150W, strain NUM1, stronger effect = lower value 0.981 | locus YDR159W, strain sac3, stronger effect = lower value 1.03 | locus YDR162C, strain NBP2, stronger effect = lower value 0.939 | locus YDR195W, strain ref2 1 | locus YDR297W, strain sur2, stronger effect = lower value 1.02 | locus YDR318W, strain mcm21, stronger effect = lower value 0.965 | locus YDR334W, strain swr1, stronger effect = lower value 1.02 | locus YDR335W, strain msn5, stronger effect = lower value 1.01 | locus YDR388W, stronger effect = lower value 0.949 | locus YDR392W, strain spt3, stronger effect = lower value 0.95 | locus YDR502C, strain sam2, stronger effect = lower value 1.02 | locus YEL003W, strain gim4, stronger effect = lower value 1.01 | locus YEL037C, strain rad23, stronger effect = lower value 1.02 | locus YEL061C, strain CIN8 (second series), stronger effect = lower value 1.02 | locus YEL061C, strain CIN8, stronger effect = lower value 0.982 | locus YER015W, strain faa2, stronger effect = lower value 1.03 | locus YER016W, strain bim1, stronger effect = lower value 1.02 | locus YER110C, stronger effect = lower value 0.979 | locus YER111C, strain swi4, stronger effect = lower value 1.02 | locus YER155C, strain BEM2 (second series), stronger effect = lower value 1.02 | locus YER155C, strain BEM2, stronger effect = lower value 0.989 | locus YER167W, strain BCK2, stronger effect = lower value 0.979 | locus YFR010W, strain ubp6, stronger effect = lower value 1.02 | locus YGL078C, strain dbp3, stronger effect = lower value 0.989 | locus YGL086W, strain mad1, stronger effect = lower value 1.02 | locus YGL167C, strain pmr1, stronger effect = lower value 1.02 | locus YGL173C, strain kem1, stronger effect = lower value 1.03 | locus YGL227W, strain vid30, stronger effect = lower value 1.02 | locus YGL240W, strain doc1, stronger effect = lower value 1.01 | locus YGL248W, strain PDE1, stronger effect = lower value 0.952 | locus YGL253W, strain hxk2, stronger effect = lower value 1.02 | locus YGR078C, strain PAC10, stronger effect = lower value 0.952 | locus YGR135W, strain pre9, stronger effect = lower value 0.962 | locus YGR229C, strain SMI1, stronger effect = lower value 1 | locus YGR252W, strain gcn5, stronger effect = lower value 0.961 | locus YHR013C, strain ard1, stronger effect = lower value 1.03 | locus YHR027C, strain rpn1, stronger effect = lower value 1.02 | locus YHR030C, strain SLT2, stronger effect = lower value 0.998 and 1.02 | locus YHR079C, strain IRE1 (second series), stronger effect = lower value 0.99 | locus YHR079C, strain IRE1, stronger effect = lower value 1.01 | locus YHR094C, strain hxt1, stronger effect = lower value 0.973 | locus YHR129C, strain ARP1, stronger effect = lower value 0.987 | locus YHR142W, strain chs7, stronger effect = lower value 1.04 | locus YHR200W, strain rpn10, stronger effect = lower value 0.982 | locus YIL066C, strain RNR3, stronger effect = lower value 0.985 | locus YIL073C, strain SPO22, stronger effect = lower value 0.955 | locus YIL125W, strain kgd1, stronger effect = lower value 0.981 | locus YIR030C, strain dcg1, stronger effect = lower value 0.987 | locus YJL092W, strain hpr5, stronger effect = lower value 1.02 | locus YJL095W, strain BCK1 (second series), stronger effect = lower value 1.02 | locus YJL095W, strain BCK1, stronger effect = lower value 0.942 and 1.02 | locus YJL115W, strain asf1, stronger effect = lower value 1.02 | locus YJL129C, strain trk1, stronger effect = lower value 1.04 | locus YJL134W, strain LCB3, stronger effect = lower value 0.989 | locus YJL154C, strain vps35, stronger effect = lower value 1.02 | locus YJL164C, strain tpk1, stronger effect = lower value 1.03 | locus YJL166W, strain qcr8, stronger effect = lower value 1.01 | locus YJL168C, strain set2, stronger effect = lower value 1.01 | locus YJL187C, strain SWE1 (second series), stronger effect = lower value 0.974 | locus YJL187C, strain SWE1, stronger effect = lower value 1.01
